{
  "source": "PubChem BioAssay AID504329",
  "about": "(Southern Research Specialized Biocontainment Screening …, 2011)",
  "note": "The whole screen tested about 340,000 compounds, of which about 1,000 (0.29%) were called active. Only a sample is shown. Results with a measured potency or affinity are listed apart. Values without a mark were called inactive. No stated cut-off is given here; in the data, inconclusive means inhibition above about 27% without an active follow-up result; inactive means below that.",
  "data": [
    {"assay": "NS1A inhibition, H1N1 influenza, cell based functional assay (AID 504329)", "details": "percent inhibition, at 12.5 µM, stronger effect = higher value", "units": {"inhibition": "%"}, "values": [
      {"smiles": "COc1ccc(C(=O)Nc2ccc(N3CCN(C(=O)C(C)C)CC3)cc2)cc1[N+](=O)[O-]", "inhibition": -5.48},
      {"smiles": "CCOC(=O)C1CCCN(CCC(=O)Nc2ccc(F)c(F)c2)C1", "note": "(stereo not drawn)", "inhibition": -6.65},
      {"smiles": "c1ccc(CSC2=NCCCN2)cc1", "inhibition": 5.1},
      {"smiles": "Cc1ccc(NC(=O)CSc2nc3ccccc3c(=O)n2CCCC(=O)N2CCCC2)cc1", "inhibition": -0.44},
      {"smiles": "CC1=NN(c2cccc(F)c2)C(=O)/C1=C/c1ccc(N(C)C)cc1", "inhibition": 15.2},
      {"smiles": "CCN(CC)c1ccc(/C=C2/C(=O)ON=C2C)cc1", "inhibition": 22.3},
      {"smiles": "COc1ccc(NC(=O)CN(C)CC(=O)NCCc2ccc(F)cc2)cc1", "inhibition": -13.6},
      {"smiles": "COCCN(Cc1cc2cccc(C)c2n2nnnc12)C(=O)C(F)(F)F", "inhibition": -4.57},
      {"smiles": "CN(CCc1cn[nH]c1)Cc1nc(Cc2ccccc2)no1", "inhibition": 3.23},
      {"smiles": "Oc1c(CN2CCOCC2)cc(-c2ccccc2)cc1CN1CCOCC1", "inhibition": 9.91},
      {"smiles": "Oc1c(CN2CCOCC2)cc(CN2CCOCC2)cc1CN1CCOCC1", "inhibition": -23.8},
      {"smiles": "O=C(Oc1c(CN2CCOCC2)cc(Cl)c2cccnc12)c1ccccc1Cl", "inhibition": 13.5},
      {"smiles": "COc1ccc(C(=O)Oc2c(CN3CCOCC3)cc(Cl)c3cccnc23)cc1", "inhibition": 6.29},
      {"smiles": "COc1ccc(CN2CCN(C)CC2)cc1OCc1ccccc1", "inhibition": 0.12},
      {"smiles": "CN1CCN(Cc2ccc(OCc3ccccc3)cc2)CC1", "inhibition": -2.13},
      {"smiles": "O=C(Oc1c(CN2CCOCC2)cc(Cl)c2cccnc12)c1ccccc1", "inhibition": -7.41},
      {"smiles": "COc1cc(OC)cc(C(=O)Oc2c(CN3CCOCC3)cc(Cl)c3cccnc23)c1", "inhibition": -7.03},
      {"smiles": "CC(/C=C1\\SC(=S)N(CCC(=O)Nc2nc(C)cs2)C1=O)=C\\c1ccccc1", "inhibition": -4.32},
      {"smiles": "COc1ccc(/C=C/c2nc(C)c(-c3ccccc3)c(=O)[nH]2)cc1OC", "inhibition": 2.31},
      {"smiles": "CCOc1ccc(C2=CSC3=NCCN23)cc1[N+](=O)[O-]", "inhibition": -15.6},
      {"smiles": "CCOc1ccc(NC(=S)Nc2ccc(OCc3ccccc3)cc2)cc1", "inhibition": 22},
      {"smiles": "CCCc1c(C(=O)Nc2ccc(F)cc2F)cnn1-c1ccccc1", "inhibition": 2.03},
      {"smiles": "c1ccc(COc2cccc(CN3CCCCC3)c2)cc1", "inhibition": 4.44},
      {"smiles": "COc1cc(CN2CCCCC2)ccc1OCc1ccccc1", "inhibition": -0.75},
      {"smiles": "Oc1c(CNc2ccccc2)cc(COCc2ccccc2)c2cccnc12", "inhibition": -1.39},
      {"smiles": "COc1cc(C(=O)N(C)C2CCCN(Cc3ccccc3F)C2)cc(OC)c1OC", "note": "(stereo not drawn)", "inhibition": -3.71},
      {"smiles": "CC(C)Oc1cccnc1N(C)C1CCN(Cc2ccccc2)CC1", "inhibition": 7.67},
      {"smiles": "OC(COCc1ccccc1)CN1CCCC1", "note": "(stereo not drawn)", "inhibition": -16.3}
    ]}
  ]
}
